Source: PubChem BioAssay
The entries come from a sample that favours hits as a whole.
Tb PYK inh – qHTS of Trypanosoma Brucei Inhibitors; pyruvate kinase (Trypanosoma brucei), Q57TT1; TbPYK enzyme, Kinase-Glo Plus ATP luminescence, 45 min; Potency, µM (doses to about 76.8 µM), hits mostly inhibitors; actives 0.12% (n = 410,000); note: nearly all actives have a fitted effect of over 50% in size
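Glycolytic pyruvate kinase of T. brucei was incubated with substrate, test compound and 130 uM ADP for 45 minutes at room temperature. Luminescent Kinase-Glo Plus signal was measured after 10 minutes.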
LmPK inh – qHTS Assay for Inhibitors of Leishmania Mexicana Pyruvate Kinase (LmPK); purified LmPK, Kinase-Glo ATP luminescence, 1 h; Potency, µM (highest dose often 57.5 µM), hits mostly inhibitors; actives 0.37% (n = 290,000); AID 1721, 2009
Target sequence (Q27686 whole entry, looked up): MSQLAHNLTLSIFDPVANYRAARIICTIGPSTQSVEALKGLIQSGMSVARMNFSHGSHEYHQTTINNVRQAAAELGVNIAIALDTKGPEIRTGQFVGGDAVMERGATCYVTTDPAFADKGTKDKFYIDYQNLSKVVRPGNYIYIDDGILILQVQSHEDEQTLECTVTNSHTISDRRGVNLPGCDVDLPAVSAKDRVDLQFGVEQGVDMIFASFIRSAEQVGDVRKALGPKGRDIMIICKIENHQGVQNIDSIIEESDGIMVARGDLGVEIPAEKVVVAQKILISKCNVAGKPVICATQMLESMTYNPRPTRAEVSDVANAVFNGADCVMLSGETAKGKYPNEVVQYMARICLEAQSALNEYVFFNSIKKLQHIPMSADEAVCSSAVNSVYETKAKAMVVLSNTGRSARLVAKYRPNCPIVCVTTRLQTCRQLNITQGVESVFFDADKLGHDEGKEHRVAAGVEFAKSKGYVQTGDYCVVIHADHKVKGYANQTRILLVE
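In 50 mM imidazole pH 7.2 with 7 mM MgCl2, LmPK (0.1 nM) turned over PEP (0.5 mM) and ADP (0.1 mM) for 1 h at room temperature. Luciferase read-out of ATP.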
Sm TGR block – qHTS Assay for the Inhibitors of Schistosoma Mansoni Peroxiredoxins. Schistosoma mansoni thioredoxin glutathione reductase (TGR), Q962Y6. purified TGR, DTNB reduction, TNB absorbance 405 nm. Potency, µM (top dose mostly 114 µM), most hits filed as inhibitors. actives 3% (n = 360,000). AID 485364, 2010; note: nearly all actives have a fitted effect of over 60% in size
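First, TGR (20 nM dispensed) and NADPH were mixed with compound. Second, a 15 min room-temperature incubation followed. Third, further NADPH and then DTNB were added to start the reaction. Finally, TNB absorbance was monitored kinetically.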
FBPA Giardia inh – qHTS Assay for Inhibitors of Fructose-1,6-bisphosphate Aldolase from Giardia Lamblia | AID 2451, 2010 | actives 0.71% (n = 290,000) | purified Giardia FBPA | Potency, µM (top dose mostly 59.6 µM), actives largely listed as inhibitors; note: nearly all actives have a fitted effect of over 55% in size
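40 nM FBPA preincubated 10 min at RT with compound (up to 57.5 uM final), then substrate plus GAPDH/TPI/NAD/arsenate coupling and diaphorase/resazurin added. Fluorescence read after 20 min at RT, 525/598 nm.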
CHX counter – Cycloheximide Counterscreen for Small Molecule Inhibitors of Shiga Toxin | cell reporter, cycloheximide protein synthesis inhibition counterscreen | max response, % | actives 12% (n = 300,000); in the data active = max response mostly above about 13%, no sharp cut-off; inactive = mostly below about 14%; note: read at 38.3 µM for the half of the compounds with a filed dose
Shiga inhibitor – A qHTS for Small Molecule Inhibitors of Shiga Toxin | Vero cells, Shiga toxin protein synthesis inhibition reporter | inhibition, % at 38.7 µM | actives 9.2% (n = 290,000); in the data active = inhibition mostly above about 28%, no sharp cut-off; inactive = mostly below about 43%
Numbers stand for hits; . = inactive; ? = inconclusive; / = no result given; [ ] = remark or other dose. Unless noted, calls come from the whole dose curve; as a rule, active = well fitted curve in the direction sought with a large enough effect; inconclusive = small, poorly fitted or top-dose-only effect, or another doubt; inactive = no such curve, though single readings can be large; an effect the other way counts as inactive or inconclusive.

SMILES	Tb PYK inh	LmPK inh	Sm TGR block	FBPA Giardia inh	CHX counter	Shiga inhibitor
O=C(CSCc1c(Cl)cccc1Cl)Nc1ccc2c(c1)OCO2	.	.	.	.	.	.
C=CCn1c(SCC(N)=O)nc2scc(-c3ccc(C)o3)c2c1=O	.	.	18µM	.	45	85
COC(=O)C1=C(O)/C(=C\c2ccc(CNS(=O)(=O)c3ccccc3)o2)N=C1C	.	.	40µM	?	.	.
COc1ccc(CCNC(=O)CCn2c(=O)c3cccn3c3ccc(F)cc32)cc1OC	.	/	.	/	/	/
CC1=C(C(=O)Nc2ccc(CC(=O)NCc3ccccc3C)cc2)SCCO1	.	.	.	/	22	55
COc1cccc(-c2cc(C(=O)NC3CCCCC3)no2)c1	.	.	.	.	.	80.6
CCCn1c(C)nc2c(NCCCN3CCCCC3C)nc(C)nc21 (centres undefined)	/	/	/	.	/	/
CCc1cccc(N(C(=O)c2csnn2)C(C(=O)NC2CCCCC2)c2ccncc2)c1 (centres undefined)	.	.	.	.	.	.
CCn1c(C(=O)Nc2cc(C)cc(C)c2)cc2sc(Cl)cc21	.	/	.	/	/	/
COc1cccc(-c2nc3c(C#N)c[nH]n3c2NC2CCCCC2)c1	.	/	.	/	/	/
Cc1ccc(C(=O)CSc2ccc(-c3ccccc3)nn2)cc1	.	.	.	.	.	.
CCc1ncc(C(=O)c2ccc(OC)cc2)n1C	.	.	.	.	14	.
Cc1ccc(S(=O)(=O)Nc2nc3ccccc3nc2NCc2ccco2)cc1	.	.	12.6µM	.	59.2	73.9
CN1CCC(NC(=O)Nc2ccc(Br)cc2)CC1	.	.	.	.	.	.
CCOC(=O)c1sc(NC(=O)c2ccc(Cl)s2)cc1C	.	.	.	.	38.7	56.0
Cc1ccc(C(=O)NCCN2CCOCC2)cc1	.	.	.	.	13	.
Cc1ccc(C(O)(COC(=O)C(C)C)COC(=O)C(C)C)c(O)c1	.	.	35µM	.	.	.
Cc1csc(SCC(=O)Nc2ccc3c(c2)OCCO3)n1	.	.	.	.	42	75
N#C/C(=C1\CCCN1)c1ccc2ccccc2n1	.	.	.	.	.	.
COc1cccc(CNS(=O)(=O)c2ccc(N3CCCCS3(=O)=O)cc2)c1	.	/	.	/	/	/
CCc1ccccc1NS(=O)(=O)c1ccc2c(c1)CCCN2C(=O)C1CCC1	.	/	.	/	/	/
COc1ccccc1C(=O)CSc1ccccn1	.	.	.	.	27.1	94.3
Cc1cc(C)cc(NC(=O)C2CCN(S(=O)(=O)c3ccc4c(c3)NC(=O)C(C)S4)CC2)c1 (centres undefined)	.	.	.	.	.	.
CCOC(=O)c1c(C)oc2c1c(C(c1cccnc1)N1CCN(C)CC1)c(O)c1ccccc12 (centres undefined)	/	.	0.56µM	?	53	156
COc1ccc(N2CCN(CCN3C(=O)c4ccccc4C3=O)CC2)cc1	.	.	.	/	.	.
SMILES	Tb PYK inh	LmPK inh	Sm TGR block	FBPA Giardia inh	CHX counter	Shiga inhibitor
Cc1c(NCc2nc3ccccc3[nH]2)c(=O)n(-c2ccccc2)n1C	.	.	.	.	28.8	.
Cc1ccc(-c2cc(C(=O)Nc3ccccc3C)c3ccccc3n2)o1	.	.	10µM	.	.	.
C(=N\Nc1nn2cnnc2c2ccccc12)/c1ccco1	.	.	.	?	.	.
O=C(O)c1ccc(OCc2ccc(C(=O)O)o2)cc1	.	.	.	.	15	.
COC(=O)c1sc2cccc(F)c2c1S(=O)(=O)NCc1ccc(F)cc1	.	/	.	/	/	/
COc1cc(OC)c(NC(=O)c2nn(-c3ccc(C)cc3)c(=O)c3c2c2ccccc2n3C)cc1Cl	.	/	.	/	/	/
COc1ccc(NC(=O)c2ccc(CNS(=O)(=O)c3ccc4c(c3)C(C)(C)C(=O)N4C)cc2)cc1	.	/	.	/	/	/
COc1ccc(CC(=O)Nc2ccccc2C(=O)NCCc2ccccc2)cc1	.	.	.	.	29.6	47.9
CC(C)CCNC(=O)c1ccc2c(c1)ncn2C1CCCC1	.	.	.	.	34	124
CCCCn1c(SCc2ccccc2C#N)nc2c(sc3ccccc32)c1=O	.	/	.	/	/	/
O=C(/C=C/c1ccccc1)Nc1ccc(Cl)cn1	.	.	/	.	33.0	111.6
CC1CCCN(S(=O)(=O)c2ccc3oc(=O)ccc3c2)C1 (centres undefined)	.	.	.	/	.	.
O=C(Nc1ccn(Cc2ccccc2F)n1)c1ccc(COc2cccc(Br)c2)cc1	.	.	.	.	54	71
CC(NS(=O)(=O)c1cccc(Cl)c1F)[C@H](O)c1ccccc1 (some centres undefined)	.	/	/	/	/	/
CNS(=O)(=O)c1cn(CC(=O)N2CCN(c3ccc(C)cc3C)CC2)cc1S(=O)(=O)NC	.[15.4 µM]	/	.	/	/	/
COc1ccc(CCNC(=O)Cc2cc(OCc3ccccc3)c(OC)cc2[N+](=O)[O-])cc1OC	.	.	.	.	.	.
CC(=O)c1cccc(NC(=S)NCc2ccccc2)c1	.	.	?	.	.	.
Cc1cc(NC(=O)c2cccs2)n(-c2nc3ccccc3[nH]2)n1	.	.	/	.	.	.
CNC(=O)/C(C#N)=C/c1cc(C)n(-c2ccc(N3CCOCC3)cc2)c1C	.	.	.	.	.	.
Cn1cccc1/C=N/NC(=O)c1cccs1	.	.	.	/	42	74
COc1ccc2nc(N3CCN(C(=O)C4CC4)CC3)sc2c1	.	/	.	/	/	/
COc1ccc(OCc2cc(C(=O)O)c(C)o2)cc1	/	.	.	.	33	.
CCCN(C(=O)C1CC(=O)N(c2ccccc2C(C)CC)C1)C1CCS(=O)(=O)C1 (centres undefined)	.	/	.	/	/	/
COc1ccc(Br)cc1[C@H]1[C@@H]2C=CCC[C@@]2(C)C(=O)N1Cc1ccccc1	.	.	.	.	.	.
COc1ccccc1CCNC(=O)c1ccc(-c2nc(CSc3ccc(C)cc3)c(C)o2)cc1	.	/	.	/	/	/
COC(=O)N/N=C/c1c(C)nn(-c2cccc(Cl)c2)c1Cl	.	.	.	.	49	55
O=C(Nc1nc(-c2nc3ccccc3s2)cs1)c1ccco1	.	.	.	.	30	66
COc1ccccc1NC(=O)c1sc2nc3c(c(C(F)(F)F)c2c1N)CN(C(C)=O)CC3	.	/	.	/	/	/
O=C(O)c1ccc(-c2nc(-c3cccc(C(F)(F)F)c3)cs2)cc1	.	.	.	.	.	.
